SMILES strings stand for the structures. Among all 170,000 compounds or so, about 460 (0.27%) were called active. The sample holds actives, similar compounds and a random draw of the others, so the mix is not that of the screen. A number with no mark means an inactive call.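 Rule for the calls: active = inhibition above the plate cutoff, the mean inhibition of test wells on that plate plus 3 SD (cut at about 28% in these data); inactive = the rest.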

We go through 97 molecules from PubChem BioAssay AID485 (The Scripps Research Institute Molecular Screening Center, 2006).

The target in this assay is Sphingosine 1-phosphate receptor 3 (Homo sapiens) (UniProt Q99500). The assay can be described thus: inhibition of S1P-stimulated S1P3 activation – cell-based, primary screen (AID 485).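 Note: cells challenged with S1P at its EC80 of 0.8 µM; blue over green emission ratio from cleaved BLA substrate after 4 h stimulation; 0% = S1P-stimulated wells and 100% = unstimulated DMSO-only wells.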 The following applies: CHO S1P3 NFAT-BLA reporter, FRET fluorescence, antagonist mode; at 4.98 µM; hits give high values.
Sphingosine 1-phosphate receptor 3 (Homo sapiens), sequence (Q99500 whole entry, looked up): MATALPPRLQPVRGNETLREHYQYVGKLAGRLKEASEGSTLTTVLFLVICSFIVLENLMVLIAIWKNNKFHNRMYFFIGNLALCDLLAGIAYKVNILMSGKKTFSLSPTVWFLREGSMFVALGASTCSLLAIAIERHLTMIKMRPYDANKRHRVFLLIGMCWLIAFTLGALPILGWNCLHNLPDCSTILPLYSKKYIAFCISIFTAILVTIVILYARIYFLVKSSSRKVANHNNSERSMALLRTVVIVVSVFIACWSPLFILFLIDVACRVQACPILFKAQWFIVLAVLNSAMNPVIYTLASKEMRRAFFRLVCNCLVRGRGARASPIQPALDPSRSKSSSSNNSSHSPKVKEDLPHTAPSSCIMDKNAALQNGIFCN
As for `COc1ccc(C)cc1NC(=O)c1ccc(-c2ccc(C(C)=O)cc2)o1`, the inhibition (as a rule, the relative decrease from the control value, in per cent) was -2.68%. Regarding `CCOC(=O)c1ccc(N=C2SC(C(=O)NC)CC(=O)N2CCc2ccccc2)cc1` (configuration not stated), the inhibition was -0.92%.

For the molecule `CCc1cc(CNC(=O)CC2C(=O)NCCN2Cc2ccccc2C(F)(F)F)on1` (configuration not stated), the inhibition is -1.82%.

As for `CCC(C)(C)NC(=O)CN(Cc1cccs1)C(=O)CNS(=O)(=O)c1ccc(F)cc1`, the inhibition is -2.83%. In the case of `CC(=O)NC(CC(=O)Nc1nccs1)c1ccccc1` (configuration not stated), the inhibition was -11.7%. Consider `OCCC1CN(Cc2ccccc2-c2ccco2)CCN1Cc1ccsc1` (configuration not stated), for which the inhibition is -6.06%. Turning to `CCOC(=O)N1CCN(c2c(NCCN3CCN(c4ccccc4F)CC3)c(=O)c2=O)CC1`, the inhibition is -1.55%. With `COc1ccc(CC(=O)N[C@@H](CCSC)c2nc3ccccc3[nH]2)cc1` the figure was -1.34%; with `CC(C)c1cc(NCc2ccccn2)n2c(nc3ccccc32)c1C#N`, -17.9%; with `CCn1ccnc1CN1CCCC(C(=O)c2ccc3c4c(cccc24)CC3)C1` (configuration not stated), -14.3%.

Turning to `O=S(=O)([N-]c1nc2ccccc2nc1-[n+]1ccc(Cc2ccccc2)cc1)c1ccc(Br)s1`, the inhibition is 0.71%. For the molecule `C=CCC(Nc1ccccc1)c1cccc(OC)c1OC` (configuration not stated), the inhibition was 3.89%.

Take `O=C(Cc1ccccc1)NCc1ccc(F)cc1`: the inhibition was -11%. The figure for `CC12CN3CCN(CC(C3)/C1=N\NC(=O)c1ccccc1N)C2` is -5.45%; for `CCn1c(=O)c([N+](=O)[O-])c(NCc2ccc3c(c2)OCO3)c2ccccc21` it is -5.99%. `COc1ccc(NC(=S)NCCNC(C)=O)cc1`: the inhibition is 12.8%.

For `COc1ccc(/C=C/CN2CCCC(C(=O)c3cc(F)ccc3F)C2)cc1` (configuration not stated), the inhibition was -10.6%. For the molecule `Cc1nc2sc(C(=O)c3ccccc3)c(N)c2c2c1CCCC2`, the inhibition was 26.9%. With `Cn1c(-c2ccc(C(=O)c3ccccc3)s2)nc2ccccc21` the figure was 59.9% (active). The figure for `CCN(CCn1cccn1)Cc1cn[nH]c1-c1ccc(OC)cc1F` is -12.8%; for `CN(C)/C=C(/C(=O)c1ccc(Cl)c(Cl)c1)c1nnnn1-c1ccccc1` it is 1.6%. With `Cc1ccc(S(=O)(=O)N(C)C)cc1NC(=O)c1n[nH]c(=O)c2ccccc12` the figure was -6.86%. Consider `CCOC(=O)C1=C(C)NC(C)=C(C(=O)OCC)C1c1ccccn1`, for which the inhibition was -28.6%. With `Brc1ccc(-c2nn[nH]n2)cc1` the figure was -7.13%; with `O=C(NCC(c1cccs1)N1CCOCC1)c1cc(-c2ccccn2)nc2ccccc12` (configuration not stated), -2.5%.

In the case of `CCN(CC)c1ccc2c(Nc3ccccc3)c(C=O)c(=O)oc2c1`, the inhibition was 6.07%. `O=C(CN1CCCCC1)Nc1ccccc1Cl`: the inhibition is -9.78%. With `Cc1cccc(-n2ncc3c(N4CCc5ccccc54)ncnc32)c1` the figure was 84.3% (active). `O=C(Nc1ccccc1Cl)/C(Cl)=C(\Cl)S(=O)c1ccccc1` (configuration not stated): the inhibition was 40.8% (active). Take `Nc1ccccc1Sc1cc(Cl)nnc1Cl`: the inhibition was 1.23%.

Take `COc1ccccc1NC(=O)c1c(Br)cnn1C`: the inhibition was 2.9%. Turning to `O=C(NNS(=O)(=O)Cc1ccccc1)c1ccc([N+](=O)[O-])cc1`, the inhibition was -6.72%. With `O=C(NCc1ccco1)C1CCCN1S(=O)(=O)c1ccccc1C(F)(F)F` (configuration not stated) the figure was 5.85%. The figure for `N#C/C(=C/c1ccc(-c2ccccc2[N+](=O)[O-])o1)C(=O)NCCN1CCCCC1` is -1.3%.

For the molecule `CN(CC(=O)Nc1cccc(F)c1)CC(=O)Nc1cccc([N+](=O)[O-])c1`, the inhibition was -5.5%. As to `O=C(NCc1cccnc1)C(=O)Nc1nc(-c2ccccc2)cs1`, the inhibition is 10.3%. The figure for `CC(C)Cc1nnc(NC(=O)CCC(=O)Nc2ccc3cn[nH]c3c2)s1` is -0.32%; for `CCN1/C(=C/c2ccc3ccc(C)cc3[n+]2CC)Sc2ccccc21` it is 25.1%. The figure for `Cc1c(NC(=O)C(=O)N/N=C/c2cccs2)c(=O)n(-c2ccccc2)n1C` is -2.98%; for `Nc1nc(SC23CC4CC(CC(C4)C2)C3)ns1` it is -0.08%; for `O=[N+]([O-])c1cccc(/C([O-])=C(/C(=S)Nc2ccccc2F)[n+]2ccccc2)c1` it is -11.5%. Regarding `C=CCSc1nnc(NC(=O)c2ccc(NC(C)=O)cc2)s1`, the inhibition was -1.45%. With `CC(C)(C)c1ccc(CCC2OCC(CN3CCOCC3)O2)cc1` (configuration not stated) the figure was 10.3%; with `CCOC(=O)c1cn(CC)c2cc(F)c(F)cc2c1=O`, 1.3%. As to `CC[C@H]1CN2CCc3cc(OC)c(OC)cc3[C@@H]2C[C@@H]1C[C@H]1NCCc2cc(OC)c(OC)cc21`, the inhibition is 97.4% (active).

For `COc1ccc(NS(=O)(=O)c2ccc(Oc3c(C#N)cccc3C#N)cc2)cc1`, the inhibition was 1.93%.

On to `COc1ccc(NC(=O)C2CCC(CNc3c(N4CCCCC4)c(=O)c3=O)CC2)c(OC)c1` (configuration not stated), for which the inhibition is -5.91%. The figure for `O=C(c1ccc(F)cc1)n1cc(C(=S)N2CCOCC2)c2ccccc21` is 16.1%; for `Cc1ccc(S(=O)(=O)N(CC(=O)NN=C2CCN(C)CC2)c2ccc(F)cc2)cc1` it is 4.23%; for `CCC(=O)/C=C1\Sc2ccccc2N1CC` it is 1.3%.

Consider `COc1cccc(Nc2nnc(SCC(=O)N3CC(=O)Nc4ccccc43)s2)c1`, for which the inhibition is 1.32%. On to `Cc1ccc(NC(=O)Nc2cc(-c3ccccc3)nn2C)cc1Cl`, for which the inhibition was 6.92%.

Take `CCC(=O)NC(=Nc1nc2ccccc2s1)NC(=O)CC`: the inhibition is 84.7% (active). With `COc1ccccc1C1CCN(C(=S)Nc2ccc(Br)cc2)CC1` the figure was 7.17%. The figure for `Cc1cc(/C=N/NC(=O)c2cccnc2)c(C)n1CC(C)C` is 4.4%; for `O=C(NCc1nnc(SCC(=O)N2CCCc3ccccc32)o1)c1ccccc1F` it is -7.71%.

Turning to `CCc1ccc(C(=O)OCC(=O)NCC(F)(F)F)cc1`, the inhibition is -9.42%. Turning to `COc1cc2c(cc1O)[C@H](Cc1ccc(Oc3cc(C[C@@H]4NCCc5cc(OC)c(O)cc54)ccc3O)cc1)NCC2`, the inhibition was -12.9%. The figure for `O=C(Nc1ccccc1)Nc1nc2ccccc2s1` is 6.66%; for `Cc1ccc(/C=C/C(=O)O)cc1S(=O)(=O)N1CCC(Cc2ccccc2)CC1` it is -2.15%; for `CN(C)CCCN(Cc1cc2cc3c(cc2[nH]c1=O)OCCO3)C(=O)NC1CCCCC1` it is -12.8%. The figure for `O=C(CCCl)Nc1ccc(S(=O)(=O)NCc2ccco2)cc1` is -8.65%; for `Cn1cccc1-c1nc2ccccc2n1C` it is -6.38%. Consider `COc1ccc(N2CCN(C(=S)Nc3ccc(S(N)(=O)=O)cc3)CC2)cc1`, for which the inhibition was 6.19%. The figure for `Nc1c(C(=O)c2cccs2)sc2nsc(SCCN3CCCCC3)c12` is 28.7% (active); for `COc1ccc(C2=NN(c3nc4ccccc4s3)C(=O)C2)cc1` it is -9.89%; for `CC(C)Oc1ccccc1C(=O)NC(CO)C(=O)O` (configuration not stated) it is 28.6% (active). With `COc1ccc(-n2cc(CN(C)Cc3n[nH]c(=O)[nH]3)c(-c3cccc(F)c3)n2)cc1` the figure was 0.22%; with `CC(C)CNC(=O)C(=O)NCc1ccccc1`, 1.01%; with `CC(NC(=O)C(=O)N/N=C/c1ccc(Cl)cc1)c1ccccc1` (configuration not stated), -3.11%. With `CCOC(=O)c1c(N)sc2c1CCCC2=O` the figure was 8.9%. Consider `O=C(NCCN1CCOCC1)c1ccc2c(c1)N(Cc1ccc(Cl)cc1)CCS2`, for which the inhibition is 1.26%. The figure for `O=[N+]([O-])c1ccc(F)cc1Oc1nc(-c2cccnc2)nc2ccccc12` is 4.41%; for `COCCn1c(SCC(=O)c2[nH]c(C)c(C(C)=O)c2C)nc2ccccc2c1=O` it is -13.7%; for `CCOC(=O)c1oc2c(CN3CCN(CCO)CC3)c(O)c(CC)cc2c(=O)c1-c1nc2ccccc2s1` it is -10.5%.

As for `S=C(NCCc1ccccc1)NCC1CCCO1` (configuration not stated), the inhibition was 29.2% (active). On to `CN1C=CC=C/C1=C1\SC(=S)N(Cc2ccccc2)C1=O`, for which the inhibition was -8.73%. Regarding `CCCN(CCC)CC(O)COc1ccccc1C(=O)Nc1ccccc1` (configuration not stated), the inhibition was -9.63%. The figure for `COC(=O)c1c(NC(C)=O)sc(C(=O)Nc2ccccc2OC)c1C` is 6.94%.

On to `C=CCN1CC(C)/C(=N\O)CC1C` (configuration not stated), for which the inhibition is -3.95%. As to `Cc1nc2ccccn2c1C(=O)NN=C1CCN(C)CC1`, the inhibition was 5.25%. As for `Oc1c(Br)cc(/C=N/NC(=S)NCC2CCCO2)cc1Br` (configuration not stated), the inhibition is 0.61%. Take `Cc1ccc(SCCN2C(=O)NC(C)(C)C2=O)cc1`: the inhibition was -2.4%. As to `COc1ccccc1NC(=O)C1=C(C)NC(=O)NC1c1ccc(C)s1` (configuration not stated), the inhibition was 1.95%. The figure for `C/C(=N\OC(=O)c1ccccc1)c1c(C)nc2cc(C)ccn12` is -11.2%; for `COCCCNC(=O)Cn1c(=O)n(Cc2ccccc2Cl)c(=O)c2cc(OC)c(OC)cc21` it is -15.6%; for `COc1cc(NS(=O)(=O)c2ccc(NC(=O)c3ccc(S(=O)(=O)N4CCCCC4)cc3)cc2)ncn1` it is -13.9%. Take `Cc1cc(=O)oc2cc(OCCC[n+]3ccccc3)ccc12`: the inhibition was 0.67%. The figure for `CCOc1ccc(/C=C2\SC(=S)N(NC(=O)c3ccncc3)C2=O)cc1OC` is 6.85%. For `O=C(Nc1ccc2oc(-c3ccccc3F)nc2c1)c1ccco1`, the inhibition is -11.6%. Consider `CCNc1nc(Oc2ccc(C(=O)OC)cc2)nc(N2CCOCC2)n1`, for which the inhibition was -9.79%. For `Cc1nc2cc(NC(=O)NC3CC3)ccc2n1C`, the inhibition was -13.8%. For `CC(=O)NC(=S)NNC(=O)c1ccc(Br)cc1`, the inhibition is -11.1%. With `Nc1ccc(SCCN2C(=O)c3ccccc3C2=O)cc1` the figure was 91.7% (active); with `Cc1cc(C)nc(Nc2cc([N+](=O)[O-])ccc2C)n1`, 11.2%; with `CNC(=O)Nc1cc(C(C)(C)C)no1`, 92.8% (active). The figure for `CCCCCC1CCC(c2nnc(SCC(C)=O)o2)CC1` (configuration not stated) is -22.3%.
